Experiment [1] is described as follows: blockers of polyQ-driven CASP3 activation – cell-based (AID 1583). The conditions noted are these: polyglutamine-induced caspase-3 activation, cell assay; stronger effect = higher value;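 tested at 10 µM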.
Experiment [2] can be described thus: yeast 75Q aggregation reduction – 75Q-TubU reporter (AID 1593). The conditions noted are these: Yeast 75Q polyglutamine aggregation reporter.
Experiment [3] in a line: restoration of touch response, mutant HTT neurons – whole organism, C. elegans mechanosensory neurons, N-terminal huntingtin (AID 1599). The conditions noted are these: C. elegans polyQ-huntingtin mechanosensory neurons, stronger effect = higher value.
The nature of experiment [4]: blockers of cytochrome c efflux from mitochondria – biochemical, purified mitochondria (AID 1603).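 Note: mouse liver mitochondria challenged with calcium chloride; signal normalized to the plate average as 100%.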 The conditions noted are these: stronger effect = lower value.
A short description of experiment [5]: polyglutamine aggregate formation blockers (AID 1604). The conditions noted are these: polyglutamine-induced protein aggregation inhibition assay; stronger effect = higher value; tested at 2.5 µM.
Experiment [6] in a line: glutamate transport activators, MN-1 cells, MN-1 cell line (AID 1612).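 Note: tested at 1 µM final; 0% = mean of DMSO vehicle wells on each plate; positive means more glutamate uptake than control and negative means less.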 The conditions noted are these: MN-1 motor neuron cells, stronger effect = higher value.
The nature of experiment [7]: GFP-Q80 aggregate reduction, neuronal-like cells, cell-based, NGF-treated PC12, GFPQ80 (AID 1614).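 Note: lower means fewer inclusions and 0 means no inclusions at all.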 The conditions noted are these: PC12 NGF-treated GFP-polyQ80 inclusion reduction.
The nature of experiment [8]: 75Q-TubH aggregate inhibition, S. cerevisiae, yeast (AID 1616). The conditions noted are these: S. cerevisiae 75Q-TubH polyglutamine aggregation suppression; stronger effect = higher value.
The nature of experiment [9]: compounds altering circadian rhythm period length – cell-based, LOPAC library, luminescence reporter (AID 2774).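 Note: values are relative to mean of DMSO wells on each plate.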 The conditions noted are these: circadian reporter cells, at 7 µM, actives lie on both sides.
A short description of experiment [10]: P. berghei load reduction in hepatocytes – cell-based, HepG2, luciferase luminescence, HepG2 viability, primary screen (AID 624349; in the data active = parasite load remaining mostly below about 12%, no sharp cut-off; inactive = mostly above about 10%;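 note: 100% = mean of DMSO negative control wells on the same plate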). The conditions noted are these: P. berghei liver stage in HepG2, luciferase luminescence, concentration not given here; parasite load remaining: stronger effect = lower value; viability: measured here: HepG2 viability without parasites.
Experiment [11] deals with Hepatitis C virus NS3 helicase. As to the kind of experiment: blockers of NS3h binding to ssDNA – biochemical, fluorescence polarization, LOPAC1280 library, primary screen (AID 687035; in the data active = inhibition above about 37%). The conditions noted are these: Purified HCV NS3 helicase, Cy5-dT15 ssDNA binding fluorescence polarization; stronger effect = higher value; concentration not given here.
Experiment [12] can be described thus: compounds altering Cy5-DNA-NS3h complex signal – biochemical, LOPAC1280, artefact control for HCV NS3 helicase inhibitor project (AID 687037). The conditions noted are these: Cy5-DNA-NS3h complex fluorescence interference counterscreen. (A counterscreen serves to expose hits that act by an unwanted route or on another target.)
Experiment [13] has as its target 6-phosphogluconate dehydrogenase, decarboxylating (Homo sapiens) (UniProt P52209). Description: inhibition of human phosphogluconate dehydrogenase – biochemical, recombinant enzyme, NADPH absorbance, primary screen (AID 1159550;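 active = at least 20% inhibition of 6-phosphogluconate dehydrogenase activity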). The conditions noted are these: recombinant 6PGD, NADPH absorbance 341 nm; at 10 µM; stronger effect = higher value.
The test system of experiment [14] is Aerobactin synthetase IucA (Klebsiella pneumoniae hvKP1). Description: IucA enzyme inhibition, primary screen, biochemical, Spectrum library (AID 1346200).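 Note: 100% = wells without compound and 0% = wells lacking enzyme.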 The conditions noted are these: malachite green pyrophosphate, A620, at 8 µM, stronger effect = lower value.
Experiment [15] has as its system Aerobactin synthetase IucA (Klebsiella pneumoniae, hypervirulent). As to the kind of experiment: biochemical IucA inhibition screen of LOPAC library by absorbance (AID 1346212).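 Note: 100% = no compound wells and 0% = no enzyme wells.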 The conditions noted are these: IucA enzyme assay, absorbance (OD) readout; stronger effect = lower value;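 tested at 8 µM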.
Experiment [16] is described as follows: viability loss with induced miR-34 in A549 – imaging, A549 dox-inducible miR-34, nuclei and caspase counts, primary screen (AID 1347080;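 active = compounds whose cell count with miR-34 switched on is under 0.7 times the count with it off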). The conditions noted are these: A549 miR-34 inducible, Hoechst nuclei count, 48 h.
A short description of experiment [17]: blockers of cellular phospholipid synthesis – cell-based, LOPAC library, screen 4, primary screen (AID 1347384). The conditions noted are these: animal cells, phospholipid biosynthesis inhibition screen; at 10 µM.
For experiment [18], the target named is Mitogen-activated protein kinase 7 (Homo sapiens) (UniProt Q13164). As to the kind of experiment: Gal4-ERK5 driven luciferase induction – cell-based, HTS, primary screen (AID 1508626;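 active = luciferase signal above three times the same-plate solvent-only control wells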;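 note: luciferase driven by Gal4-ERK5 fusion binding five Gal4 sites before minimal TATA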). The conditions noted are these: HeLa Gal4-ERK5 transactivation, 18 h, at 5 µM, stronger effect = higher value.
A short description of experiment [19]: galactose survival enhancers in mitochondrial complex I cybrids – cell-based, galactose medium, ATP luminescence, primary screen (AID 1645843;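 active = z-score of at least 1.8 in each of two replicates, scored against plate mean and spread of sample wells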;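 note: positive z means more ATP and so rescue of galactose-driven cybrid death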). The conditions noted are these: complex I mutant cybrid cells, 72 h, stronger effect = higher value.
Experiment [20] in a line: EMT-state selective cytotoxicity in co-culture – imaging, PC-3E GFP, TEM4-18 mCherry, primary screen (AID 1345086;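 active = compounds killing one labelled cell type while sparing the other, by normalised counts and ratio limits, not self-fluorescent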;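 for all read-outs here: cells exposed to compound for 72 h before imaging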;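 for red/green cell ratio (normalised): normalised mesenchymal count divided by normalised epithelial count so high means epithelial killing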). The conditions noted are these: PC-3E GFP / TEM4-18 mCherry co-culture, imaging cell counts, at 1 µM; for red/green cell ratio (normalised): actives lie on both sides.
Experiment [21] deals with Aerobactin synthetase IucA (Klebsiella pneumoniae). Description: inhibition of K. pneumoniae IucA enzyme – biochemical, Tocris library, absorbance (AID 1345561).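 Note: 100% = enzyme without compound and 0% = no enzyme.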 The conditions noted are these: purified IucA enzyme assay, absorbance (OD) read-out; stronger effect = lower value;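 tested at 8 µM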.
Experiment [22] is described as follows: viability loss in pontine glioma line – cell-based, SU-DIPG-XVII, MIPE5.0, CellTiter-Glo, qHTS, dose response (AID 1347060; cut-off not given, nearly all actives have AC50 up to about 26 µM). The conditions noted are these: CellTiter-Glo ATP luminescence. In general terms: Cellular ATP, detected with luciferase, serves as a proxy for viable cell number.
Experiment [23] in a line: viability loss in pontine glioma line – cell-based, JHH-DIPG-1, MIPE4.0, CellTiter-Glo, qHTS, dose response (AID 1347062; cut-off not given, nearly all actives have AC50 up to about 27 µM;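 note: cells exposed to compound for two days before readout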). The conditions noted are these: JHH-DIPG-1 viability, CellTiter-Glo ATP luminescence.
Experiment [24] can be described thus: JHH-DIPG-1 glioma cell viability, MIPE5.0 library, CellTiter-Glo luminescence, qHTS (AID 1347067; cut-off not given, nearly all actives have AC50 up to about 26 µM;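 note: cells exposed to compound for 48 hours before readout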). The conditions noted are these: JHH-DIPG-1 glioma viability, CellTiter-Glo ATP luminescence.
Experiment [25] is described as follows: growth inhibition of DIPG cells – cell-based, MIPE5.0 library, qHTS (AID 1347068; cut-off not given, nearly all actives have IC50 up to about 30 µM). The conditions noted are these: SU-DIPG-XXV viability. (In general: Quantitative high-throughput screening tests each substance at several concentrations.)
The target of experiment [26] is NAD(+) hydrolase SARM1 (Homo sapiens) (UniProt Q6SZW1). As to the kind of experiment: blocking NAD cleavage by SARM1 SAM-TIR – cell lysate, NAD-Glo luminescence (AID 1508614;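 active = compound whose remaining NAD level is above about 45 nM, limit read from the data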;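 note: higher remaining NAD means stronger inhibition of SARM1 NADase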). The conditions noted are these: SAM-TIR HEK293T lysate NADase, at 1 µM, stronger effect = higher value.
A short description of experiment [27]: MELAS cybrid and Rieske KO viability enhancers – cell-based, MELAS cybrids, Rieske KO mouse fibroblasts, CellTiter-Glo, primary screen (AID 1508586;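 active = mean z-score across replicates of 1.96 or higher in either the MELAS or the Rieske mutant cell line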;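 note: z relative to plate mean and SD of compound and empty wells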). The conditions noted are these: low glucose.
[28] abbreviates: measured here: relative caspase fold change +Dox/-Dox.
Where [29] appears, read: measured here: total cells with miR-34 induction, stronger effect = lower value.
The mark [30] stands for this setting: measured here: total cells without miR-34 induction.
[31] abbreviates: measured here: epithelial PC-3E GFP cell survival.
[32] abbreviates: measured here: mesenchymal TEM4-18 mCherry cell survival.

From PubChem BioAssay come the findings set out here.

Each structure is given as a SMILES string. Where “and” joins values, the source holds several entries; their conditions need not be identical. Equal entries are not always repeated. Results filed as inconclusive are left out. For part of these data: Potency and affinity values are given separately. Calls of active or inactive are those of the source. Unless noted, the rule behind the calls is not given here.

6-phosphogluconate dehydrogenase, decarboxylating (Homo sapiens), sequence (P52209 whole entry, looked up): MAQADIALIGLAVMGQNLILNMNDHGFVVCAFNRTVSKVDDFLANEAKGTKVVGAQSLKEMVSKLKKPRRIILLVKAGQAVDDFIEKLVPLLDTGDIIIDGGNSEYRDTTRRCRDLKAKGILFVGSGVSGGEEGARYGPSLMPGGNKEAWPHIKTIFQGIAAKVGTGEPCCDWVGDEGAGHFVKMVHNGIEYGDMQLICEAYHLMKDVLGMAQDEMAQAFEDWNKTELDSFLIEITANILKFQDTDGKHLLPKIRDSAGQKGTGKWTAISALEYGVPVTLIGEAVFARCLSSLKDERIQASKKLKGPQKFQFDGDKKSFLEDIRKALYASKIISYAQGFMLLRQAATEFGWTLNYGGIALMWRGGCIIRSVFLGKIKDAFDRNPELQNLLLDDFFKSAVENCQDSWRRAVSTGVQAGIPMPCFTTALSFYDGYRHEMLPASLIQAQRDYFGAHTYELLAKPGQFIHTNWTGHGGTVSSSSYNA
Mitogen-activated protein kinase 7 (Homo sapiens), sequence (Q13164 whole entry, looked up, the tested form may be a part): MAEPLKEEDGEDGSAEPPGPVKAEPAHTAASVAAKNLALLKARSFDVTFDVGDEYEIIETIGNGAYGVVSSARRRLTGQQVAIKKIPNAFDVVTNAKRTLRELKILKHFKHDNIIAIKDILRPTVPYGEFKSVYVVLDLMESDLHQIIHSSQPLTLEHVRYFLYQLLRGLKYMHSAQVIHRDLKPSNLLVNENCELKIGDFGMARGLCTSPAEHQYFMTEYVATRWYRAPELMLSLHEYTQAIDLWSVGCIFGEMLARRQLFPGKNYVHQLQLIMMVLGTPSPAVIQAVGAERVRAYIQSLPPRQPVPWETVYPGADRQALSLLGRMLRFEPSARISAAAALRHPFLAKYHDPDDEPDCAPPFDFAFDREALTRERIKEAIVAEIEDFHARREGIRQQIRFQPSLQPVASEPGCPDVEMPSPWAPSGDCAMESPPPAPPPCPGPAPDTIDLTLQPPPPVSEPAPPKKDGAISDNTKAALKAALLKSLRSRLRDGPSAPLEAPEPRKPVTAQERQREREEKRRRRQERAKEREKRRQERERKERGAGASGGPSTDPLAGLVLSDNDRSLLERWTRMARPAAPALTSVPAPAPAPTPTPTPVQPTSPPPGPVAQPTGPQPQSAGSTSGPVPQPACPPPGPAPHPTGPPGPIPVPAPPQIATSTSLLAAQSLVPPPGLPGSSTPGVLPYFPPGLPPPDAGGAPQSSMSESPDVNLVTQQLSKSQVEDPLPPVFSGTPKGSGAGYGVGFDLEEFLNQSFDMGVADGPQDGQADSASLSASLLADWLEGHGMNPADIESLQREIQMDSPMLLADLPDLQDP
NAD(+) hydrolase SARM1 (Homo sapiens), sequence (Q6SZW1 whole entry, looked up): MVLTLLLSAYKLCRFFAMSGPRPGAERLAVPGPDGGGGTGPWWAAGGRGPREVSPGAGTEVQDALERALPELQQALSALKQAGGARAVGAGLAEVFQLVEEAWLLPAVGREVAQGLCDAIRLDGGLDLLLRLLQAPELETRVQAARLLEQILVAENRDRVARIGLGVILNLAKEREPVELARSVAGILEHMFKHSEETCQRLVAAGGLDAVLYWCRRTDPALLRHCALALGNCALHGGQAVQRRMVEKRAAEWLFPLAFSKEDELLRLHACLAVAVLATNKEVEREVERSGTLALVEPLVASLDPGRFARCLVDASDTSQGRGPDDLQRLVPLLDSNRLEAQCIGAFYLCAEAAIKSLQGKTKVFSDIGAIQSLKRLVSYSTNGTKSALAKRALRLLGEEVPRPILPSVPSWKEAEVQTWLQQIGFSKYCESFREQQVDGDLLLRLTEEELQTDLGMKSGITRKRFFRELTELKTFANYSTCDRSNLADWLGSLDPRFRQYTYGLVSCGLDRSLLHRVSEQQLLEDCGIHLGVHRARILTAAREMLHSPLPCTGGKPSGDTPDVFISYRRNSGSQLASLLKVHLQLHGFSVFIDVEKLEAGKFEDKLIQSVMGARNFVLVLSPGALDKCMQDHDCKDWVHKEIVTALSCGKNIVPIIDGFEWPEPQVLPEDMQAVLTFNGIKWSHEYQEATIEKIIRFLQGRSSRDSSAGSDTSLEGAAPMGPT

In general, inhibition refers to the drop in the measured response relative to a control, in per cent. As usually defined, the viability is a read-out of living cells in per cent, often relative to untreated cells. What is called remaining activity is the signal under treatment as a percentage of the control signal. Turning to `NC(=NCCC[C@H](N)C(=O)O)N[N+](=O)[O-]`, the inhibition was -12.4% and -12.2% in experiment [1]; -2% (inactive) in [11]; 3.83% (inactive) in [13]. The score in [2] was 0.79 and 1.25. In [3], the rescue above control was -0.39 and 5.97. Further, in experiment [4], the cytochrome c release ratio was 0.94 and 0.84. In addition, the inhibition of aggregation in experiment [5] is 34.7% and 12.9%. In [6], the glutamate uptake change is 19.3% and -1.48%. The same compound displayed an inclusion score in [7] of 2. The aggregation suppression score in experiment [8] was 1.04 and 1.38. Moreover, in [9], the period change is 0.04 h (inactive). Further, the parasite load remaining in experiment [10] is 100% (inactive). In addition, in experiment [10], the viability stood at 68.5%. In addition, in [12], the fluorescence ratio (interference) is 1 (inactive). Also, the activity remaining in experiment [14] is 121% (inactive). Besides, in experiment [15], the remaining activity is 115% (inactive). In addition, the fold change was 1.02 (inactive) in [16] (stronger effect = lower value) and 0.79 in experiment [16] (setting [28]). For the same compound, the cell count amounted to 10000 in [16] (setting [29]) and 9830 in experiment [16] (setting [30]). Moreover, the compound was called inactive in [17]. The luciferase signal in [18] is 44 AU (inactive). Also, the z-score in experiment [19] is 0.525 (inactive).
As to `CNC(=O)CSP(=S)(OC)OC`, the inhibition in experiment [13] was -17.5% (inactive). The activity remaining in experiment [14] is 98.2% (inactive).
For `COc1nc(NC(C)C)nc(NC(C)C)n1`, in [13], the inhibition is -20.6% (inactive). Further, the activity remaining in experiment [14] is 117% (inactive).
As to `COc1cc2c(c(OC)c1OC)-c1ccc(O)c(=O)cc1[C@@H](NC(C)=O)CC2`, the inhibition in experiment [13] is 7.64% (inactive). Moreover, in experiment [14], the activity remaining is 120% (inactive).
`c1ccc(N=Nc2ccccc2)cc1`: the inhibition in experiment [1] is -11.7%; in [13] it was 14.4% (inactive). The score in experiment [2] was 0.28. In [3], this compound gave a rescue above control of 6.73. For the same compound, in experiment [4], the cytochrome c release ratio was 0.73. Further, the inhibition of aggregation in experiment [5] was determined as 88.8%. Also, the glutamate uptake change in experiment [6] was -16%. The compound also came in with an aggregation suppression score in experiment [8] of 0.313. The parasite load remaining in [10] is 103% (inactive). Moreover, the viability in experiment [10] came to 66.9%. The red/green cell ratio (normalised) in experiment [20] is 0.85 (inactive). In addition, the figures for the normalised cell number in [20] (setting [31]) and in experiment [20] (setting [32]) were 1.3 and 1.1, respectively. Also, the activity remaining in experiment [14] is 103% (inactive). Besides, the luciferase signal in experiment [18] was 40 AU (inactive).
For orientation: AC50 means the concentration at which the activity in the assay is half-maximal. `O=c1cccc2n1CC1CNC[C@H]2C1`: in experiment [10], the parasite load remaining was 134% (inactive). In [10], the viability is 104%. The inhibition in experiment [13] is -36.3% (inactive). For the same compound, in [21], the remaining activity was 96.4% (inactive). In addition, the call in [22], in experiment [24] and in experiment [25] was inactive. Also, the concentration at half-maximal activity (AC50) in experiment [23] is 2.64 µM (active). Besides, the fold change in [16] (stronger effect = lower value, cell number ratio, induced over uninduced) was 0.809 (inactive) and 0.946 (inactive); in [16] (setting [28]), 1.71 and 1.27. Also, the cell count in [16] (setting [29]) is 8130 and 8990; in experiment [16] (setting [30]), 10000 and 9510. In experiment [26], the remaining NAD is 10 nM (inactive). Moreover, the luciferase signal in experiment [18] is 60 AU (inactive). Further, in experiment [19], the z-score is 1.16 (inactive).
As for `CC(=O)OC1CN2CCC1CC2` (stereo not drawn), the inhibition in [1] is 0.37%; in experiment [13], 8.99% (inactive). This compound also gave a score in experiment [2] of 1.53. The compound further came in with a rescue above control in experiment [3] of -10.7. In addition, in experiment [4], the cytochrome c release ratio came to 0.82. The compound further had an inhibition of aggregation in experiment [5] of 22.1%. Also, the glutamate uptake change in experiment [6] amounted to 24.5%. Further, the inclusion score in [7] was 2. In experiment [8], this compound registered an aggregation suppression score of 1.12. The red/green cell ratio (normalised) in experiment [20] was 0.81 (inactive). In addition, the normalised cell number in [20] (setting [31]) is 1.08; in [20] (setting [32]), 0.87. The fold change is 0.909 (inactive) in experiment [16] (stronger effect = lower value) and 0.869 in experiment [16] (setting [28]). In addition, the cell count in [16] (setting [29]) was determined as 8550; in experiment [16] (setting [30]), 9400. Also, the z-score in experiment [27] (MELAS cybrid survival, CellTiter-Glo 48 h, stronger effect = higher value) is -3.18 (inactive); in [27] (Rieske KO mouse fibroblast survival, CellTiter-Glo 72 h), -1.86. For the same compound, in experiment [26], the remaining NAD was 10 nM (inactive).
